Rows were chosen to be rich in hits. Some 17% of all compounds tested hit in one or more screens of this group.
TGFb inhibitor: qHTS for Inhibitors of TGF-b. HepG2 CAGA-GFP TGF-b/SMAD3 reporter, GFP fluorescence, 18 h; TGF-beta stimulated, 500 pg/mL final. Potency, µM (top dose mostly 46.1 µM), for the others: at the top dose activity, negative = inhibition, actives largely listed as inhibitors. actives 1.2% (n = 410,000). AID 588855, 2011; further: on the % scale 0 is the no-effect control and ±100 the full control effect; nearly all actives have a fitted effect of over 65% in size
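Smad-responsive CAGA-GFP expression was quantified in HEPG2 cells exposed to compounds and 500 pg/mL final TGF-beta for 18 h at 37 degrees C; unstimulated wells defined full inhibition.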
HT1080 IDH1KD tx: qHTS for induction of synthetic lethality in tumor cells producing 2HG: qHTS for the HT-1080-IDH1KD cell line. actives 2% (n = 360,000). HT-1080 IDH1 knockdown viability, ATP luminescence, 48 h. AID 686971, 2013. Potency, µM (doses to about 46.1 µM), without a hit: top-dose activity, negative = toxicity, usual class: cytotoxic;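 further: 0% = DMSO wells and -100% = cell-free medium wells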
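HT-1080-IDH1KD cells (IDH1 knocked down), 750/well in RPMI with 5% FBS, treated with compound 48 h at 37 degrees C. Viability by CellTiter-Glo luminescence, normalised to DMSO and no-cell wells; concentration-response curves classed.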
DT40 TDP1 CPT: qHTS for Inhibitors of human tyrosyl-DNA phosphodiesterase 1 (TDP1): qHTS in cells in presence of CPT; AID 686979, 2013; chicken DT40 Tdp1-/-;hTDP1 cells + 20 nM CPT, ATP luminescence, 48 h; Potency, µM (titrated, usually from 46.2 µM), without a hit: at the top dose activity change, negative = growth inhibition, most hits filed as inhibitors; actives 12% (n = 420,000); further: on the % scale 0 is the no-effect control and ±100 the full control effect; nearly all actives have a fitted effect of over 55% in size
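Chicken DT40 Tdp1-/- cells complemented with human TDP1, 400 cells/well, exposed to compounds plus 20 nM camptothecin for at least 48 h at 37 C; viability read as ATP content by CellTiter-Glo luminescence.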
DT40 TDP1 no CPT: qHTS for Inhibitors of human tyrosyl-DNA phosphodiesterase 1 (TDP1): qHTS in cells in absence of CPT; DT40 Tdp1-/- hTDP1 cells, no CPT, ATP luminescence, 48 h; Potency, µM (highest dose often 46.2 µM), for inactives: at the highest dose activity change, negative = growth inhibition, most hits filed as inhibitors; actives 15% (n = 420,000); further: on the % scale 0 is the no-effect control and ±100 the full control effect; nearly all actives have a fitted effect of over 55% in size
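Seeded 400 DT40-hTDP1 cells/well (vehicle DMSO, no 20 nM CPT); pinned compounds; ≥48 hr at 37 °C; CellTiter-Glo luminescence as viability measure.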
HepG2 tox: qHTS for Inhibitors of TGF-b: Cytotox Counterscreen; Potency, µM (series often up to 46.1 µM), without a hit: top-dose activity change, negative = cytotoxicity, most hits filed as cytotoxic; actives 0.76% (n = 410,000); HepG2 CAGA-GFP viability, ATP luminescence, 18 h; AID 588856, 2011
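HepG2 CAGA-GFP cells (1000/well, DMEM with 1% FBS) received compound, then TGF-beta at 500 pg/mL final, and were incubated 18 hours at 37 degrees C. Viability was read by CellTiter-Glo luminescence. Media-only wells were set as complete cell-killing and DMSO as no toxicity.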
HT1080-NT tox: qHTS for induction of synthetic lethality in tumor cells producing 2HG: qHTS for the HT-1080-NT fibrosarcoma cell line; actives 1.6% (n = 360,000); Potency, µM (titrated, usually from 46.1 µM), for the others: at the highest dose activity, negative = less viability, most hits filed as cytotoxic; HT-1080-NT fibrosarcoma viability, CellTiter-Glo ATP luminescence, 48 h;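 further: NT is the 2HG producing partner of a matched IDH1 knockdown line; 0% = DMSO-treated cells and -100% = media-only wells without cells; nearly all actives have a fitted effect of over 55% in size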
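Read-out is CellTiter-Glo luminescence after 10 minutes at room temperature, following 48 hours' compound treatment of HT-1080-NT cells (750 cells/well, RPMI, 5% FBS, 37 degrees C).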
* marks the source's active call; other numbers are inactive results; ? = inconclusive; · = no result given; [ ] = remark or other dose. The call rests on the fitted dose curve; in most records, active means well fitted curve in the direction sought with a large enough effect; inconclusive means small, poorly fitted or top-dose-only effect, or another doubt; inactive means no such curve, though single readings can be large; an effect the other way counts as inactive or inconclusive. Potency means the concentration at half of the fitted maximal effect.

SMILES	TGFb inhibitor	HT1080 IDH1KD tx	DT40 TDP1 CPT	DT40 TDP1 no CPT	HepG2 tox	HT1080-NT tox
Cc1ccc(C(=O)CN2CCN(c3ccccn3)CC2)c(C)c1	-3%	28%	0%	11%	-3%	24%
Cc1ccc([C@H]2N[C@]3(CCCN(Cc4ccc(F)cc4)C3=O)[C@H]3C(=O)N(C)C(=O)[C@@H]23)cc1	?	-6%	?	13µM*	-51%	-5%
COc1ccc(-c2noc(Cn3c(=O)c4ccccc4n(CC(=O)Nc4cccc(OC)c4)c3=O)n2)cc1	-6%	·	?	21µM*	-21%	·
COc1ccc2cc3cc(C(=O)NCCc4ccc(OC)c(OC)c4)oc3nc2c1	-19%	-19%	12µM*	18µM*	-27%	-23%
O=C(NC1CCSC1=O)c1ccc(Oc2cccc(C(F)(F)F)c2)nc1 (stereo not drawn)	7%	-13%	-25%	?	-11%	-15%
CCOCCc1nnc(NC(=O)C(=O)c2cc(C)n(-c3ccc(C)c(C)c3)c2C)s1	?	·	?	?	-28%	·
O=C(NCc1nc2ccccc2[nH]1)C1=C[C@H](C2CC2)C[C@H](OCCCCO)O1	12%	6%	-5%	-8%	12%	-1%
O=C(NC1CCCc2c1cnn2-c1ccc(F)cc1F)c1ccccc1N1CCOCC1 (stereo not drawn)	?	-3%	?	23µM*	0%	-1%
O=C(/C=C/c1ccc(OCCCF)cc1)Nc1ccnc(-c2ccncc2)n1	-12%	-7%	?	23µM*	-16%	-14%
COc1cccc(-n2nc(-c3ccnn3-c3ccccc3)c(=O)n(C)c2=O)c1	37%	0%[9.24 µM]	-3%	?	-9%	-1%
O=C(Nc1ccc(Cl)cc1)c1cc(S(=O)(=O)NC2CCCCCC2)ccc1F	8.9µM*	·	?	?	-88%	·
COc1ccc(/C(C)=N/Nc2ncc(Cl)cc2Cl)c(O)c1	-26%	?	?	0.0082µM*	-36%	4.6µM*
Oc1ccc(C[C@@H]2CNCCN2CC2CCCCC2)cc1	-7%	-4%	16µM*	23µM*	-50%	-26%
COc1ccc(-c2nn(CC(=O)NCc3ccccc3)c3c2cnc2ccc(F)cc23)cc1	7%	·	-19%	3%	2%	·
CCc1cc2c(=O)c(-c3ccc4c(c3)OCCO4)c(C)oc2cc1OS(C)(=O)=O	?	?	?	26µM*	-23%	-28%
Cc1cccc(-c2cc(C(=O)NCc3ccccn3)c3ccccc3n2)c1	-1%	7%	16µM*	13µM*	3%	-4%
Cc1cnc(CNC(=O)c2c3n(c(C)cc2=O)-c2ccccc2SC(c2ccsc2)C3)cn1 (stereo not drawn)	·	·	-10%	-7%	·	·
CC(=O)Nc1ccc(N2C(=O)CSC2c2cccc(Br)c2)cc1 (stereo not drawn)	1%	0%	-1%	-8%	-13%	0%
CCOc1ccc(N(CC)S(=O)(=O)N2CCCC(C(=O)NCCc3ccccc3OC)C2)cc1 (stereo not drawn)	?	·	21µM*	?	-27%	·
O=[N+]([O-])c1ccc(Oc2ccc(C(F)(F)F)cn2)cc1	-27%	22%	5%	4%	-25%	15%
CCOC(=O)C1CCN(C(=O)C2CCCN(S(=O)(=O)c3ccc(OCC)c(Cl)c3)C2)CC1 (stereo not drawn)	?	-22%	6.5µM*	5.8µM*	-94%	?
CCOC(=O)C1=CC[C@@H](c2ccccc2)N(S(=O)(=O)c2ccc(C)cc2)[C@H]1C=C(C)C	-29%	?	16µM*	12µM*	-27%	-21%
C=CCc1cccc(/C=N/NC(=O)CNc2ccccc2)c1O	?	18µM*	21µM*	5.2µM*	-51%	?
Cc1nc(NCc2cnn(C)c2)sc1-c1ccn(-c2cccc(F)c2)n1	·	·	22%[9.04 µM]	-24%	·	·
O=S(=O)(NCc1cccs1)c1ccc(Br)cc1	-19%	5%	-4%	1%	-7%	-6%
SMILES	TGFb inhibitor	HT1080 IDH1KD tx	DT40 TDP1 CPT	DT40 TDP1 no CPT	HepG2 tox	HT1080-NT tox
CCC(=O)NC(c1ccc(C)cc1)c1cc(Cl)c2cccnc2c1O (stereo not drawn)	?	·	·	·	2%	·
Cc1nn2c(NCc3ccccn3)cc(C(C)(C)C)nc2c1-c1ccccc1	?	-1%	?	?	-57%	2%
COc1ccccc1-c1cccc(-c2nc(C(=O)Nc3nccs3)cc3c2[C@@H](CCO)N(C(=O)CC2CC2)C3)c1	·	2%	18µM*	12µM*	·	-11%
CC1=Nc2cc(C(=O)N3CCCC3)ccc2Sc2ccc(C)cc21	-11%	-1%	4%	?	-25%	4%
Cc1ccc(CNC(=O)CN(C)C2=NS(=O)(=O)c3ccccc32)cc1	-21%	-6%	13µM*	9.2µM*	5%	-3%
CCOc1ccccc1CNC(=O)C1CCN(c2nc3ccccc3o2)CC1	-15%	-2%	18µM*	?	-28%	-2%
Cc1onc(-c2ccccc2Cl)c1C(=O)N1CCCc2ccccc21	-6%	?	?	?	-16%	?
COc1ccc(S(=O)(=O)N2CCOCC2)cc1NC(=O)CC(C)c1ccccc1 (stereo not drawn)	?	4%	-25%	21µM*	-6%	-5%
O=C(Nc1ccc(N2CCOCC2)cc1)c1cccc(S(=O)(=O)N2CCCCC2)c1	0%	-3%	15µM*	15µM*	2%	?
Cc1oc(-c2ccccc2NC(=O)c2ccsc2)nc1CN(C)CC1CC=CCC1 (stereo not drawn)	·	·	-3%[9.04 µM]	4%	·	·
Cc1sc2ccccc2[n+]1CC(=O)O	-3%	6%	-9%	-7%	12%	0%
CC(=O)c1cccc(NC(=S)NC(=O)c2cncc(Br)c2)c1	6%	-1%	13µM*	?	-4%	-7%
COc1ccc(C2Nc3ccccc3C(=O)N2Cc2ccccc2)cc1COc1ccc([N+](=O)[O-])c(C)c1 (stereo not drawn)	0%	·	-14%	-16%	-17%	·
Cc1ccccc1Cn1c(CN2CCN(c3cc(Cl)ccc3C)CC2)nc2c1c(=O)[nH]c(=O)n2C	-1%	·	?	13µM*	-12%	·

Assay outcomes from PubChem BioAssay.
